Only some compounds are listed: those with a hit (about 9.4% of all), similar ones and a draw of the others.
Rab9 promoter act: activates the Rab9 promoter | Huh7 Rab9 promoter-luciferase reporter, luminescence, 24 h | Potency, µM (series often up to 9.22 µM), hits mostly activators | AID 485297 | 2.8% of 320,000 active; note: nearly all actives have a fitted effect of over 60% in size
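Rab9 promoter-driven luciferase in stably transfected Huh7 cells; 1500 cells/well rested 2 h, exposed to compound in DMSO for 24 h at 37 °C, 5% CO2. Luminescence read 10 min after adding luciferase reagent at ambient temperature.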
NPC1 promoter act: NPC1 promoter activation. Huh7 NPC1 promoter luciferase reporter, 24 h. Potency, µM (series often up to 9.22 µM), actives largely listed as activators. 2.4% of 320,000 active; note: nearly all actives have a fitted effect of over 60% in size
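Luminescence from an NPC1 promoter-driven luciferase reporter in stably transfected Huh7 cells was measured after 24 h compound treatment at 37 °C, followed by 10 min ambient incubation with luciferase detection reagent.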
FLuc modulator: inhibits or activates purified firefly luciferase, miR-21 counter-screen. 6.9% of 360,000 active. AID 588342. Potency, µM (highest dose often 57.5 µM), hits mostly inhibitors. purified FLuc, Km substrates, luminescence inhibition; note: nearly all actives have a fitted effect of over 55% in size
Target sequence (P08659 whole entry, looked up): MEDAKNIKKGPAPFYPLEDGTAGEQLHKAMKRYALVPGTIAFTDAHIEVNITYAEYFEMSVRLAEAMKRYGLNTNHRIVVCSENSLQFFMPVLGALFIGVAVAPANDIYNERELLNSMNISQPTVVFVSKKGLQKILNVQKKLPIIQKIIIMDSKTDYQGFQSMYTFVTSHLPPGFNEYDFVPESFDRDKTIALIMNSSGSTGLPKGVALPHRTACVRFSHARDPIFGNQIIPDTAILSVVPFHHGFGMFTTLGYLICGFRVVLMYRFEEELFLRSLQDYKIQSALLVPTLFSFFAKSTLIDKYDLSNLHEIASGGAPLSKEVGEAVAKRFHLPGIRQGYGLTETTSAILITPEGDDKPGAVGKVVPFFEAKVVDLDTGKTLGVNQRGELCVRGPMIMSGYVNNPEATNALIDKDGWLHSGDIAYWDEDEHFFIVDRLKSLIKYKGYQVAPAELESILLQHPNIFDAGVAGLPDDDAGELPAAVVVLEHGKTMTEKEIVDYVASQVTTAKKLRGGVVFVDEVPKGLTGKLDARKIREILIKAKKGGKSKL
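Purified P. pyralis luciferase (10nM final) with 10uM D-luciferin and 10uM ATP (Km levels) in 50mM Tris acetate pH 7.5, 10mM Mg acetate, 0.01% Tween-20, 0.05% BSA; qHTS 6-point titration, ~60 µM downward; luminescence read.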
ELG1 DNA repair: ELG1-dependent DNA repair inhibition | HEK293T ELG1-luciferase reporter, luminescence, 16 h; DNA damage induced by 5-fluorouridine | Potency, µM (titrated, usually from 46.1 µM), hits mostly inhibitors | 2.3% of 330,000 active | AID 504467; note: nearly all actives have a fitted effect of over 55% in size
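Cells (2,000 per well) received 5-fluorouridine plus test compound or DMSO and were incubated 16 hr at 37 °C, 5% CO2. Luciferase activity was read by luminescence 30 min after ONE-Glo addition; signal suppression marked inhibition of damage-induced ELG1 function.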
SMN2 splice up: enhancers of SMN2 splice variant expression | Potency, µM (top dose mostly 46.1 µM), usual class: activators | HEK293 SMN2-luciferase splicing reporter, luminescence, 30-36 h | AID 1458 | 2.8% of 210,000 active; note: nearly all actives have a fitted effect of over 55% in size
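qHTS luciferase splicing reporter: luminescence rises when SMN2 exon 7 is included in transfected HEK293 cells. Compound exposure lasted 30-36 h at 37C, with 4.5 mM final sodium butyrate as control, followed by a ONE-Glo read.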
ELG1 genotox: inducers of genotoxicity in HEK293T ELG1-luciferase cells; AID 504466; Potency, µM (titrated, usually from 46 µM), usual class: activators; HEK293T ELG1-luciferase reporter, luminescence, 16 h; 1.3% of 330,000 active; note: nearly all actives have a fitted effect of over 60% in size
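After overnight (16 hr) compound treatment at 37 °C, ELG1-luciferase HEK293T cells were lysed with ONE-Glo; luminescence quantified 30 min later at room temperature.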
Hits are given with their value; - = inactive; ? = inconclusive; . = no result given; [ ] = another dose, or the depositor's remark. Calls come from the whole dose curve; as a rule, active = well fitted curve in the direction sought with a large enough effect; inconclusive = small, poorly fitted or top-dose-only effect, or another doubt; inactive = no such curve, though single readings can be large; an effect the other way counts as inactive or inconclusive.

SMILES	Rab9 promoter act	NPC1 promoter act	FLuc modulator	ELG1 DNA repair	SMN2 splice up	ELG1 genotox
Oc1c(Cl)cc(Cl)cc1/C=C/c1ccc2cccc(O)c2n1	-	-	?	23.1µM	-	-
CCOc1ccc(C2=Nc3ccc(Br)cc3C(c3ccc(N4CCOCC4)cc3)=NN2)cc1	?	?	24µM	?	?	?
COc1ccc(-c2csc(NC(=O)CN3C(=O)C4CCCCC4C3=O)n2)c(OC)c1 (centres undefined)	-	-	?	-	.	-
OCCOCCNc1ncnc2c1cnn2-c1ccccc1	?	2.2µM	?	?	-	-
COc1cc(/C=N/NC(=O)c2cc(-c3cccn3C)n[nH]2)cc(OC)c1OC	-	-	?	?	?	-
COc1ccc(CN2CCN(C(=O)c3cc(-c4cccnc4)nc4ccc(Cl)cc34)CC2)c(OC)c1OC	-	-	-	9.2µM	-	-
COc1ccccc1C(=O)NNC(=O)c1csc(N2CCOCC2)n1	-	-	9.53µM	-	.	-
CCOc1cccc(C2c3c(oc4ccc(F)cc4c3=O)C(=O)N2c2cc(C)ccn2)c1 (centres undefined)	.	.	-	.	?	.
CC1=C(C(=O)Nc2ccc(C)cc2C)C(c2ccc(O)cc2)n2nnnc2N1 (centres undefined)	.	.	-	.	-	.
CCC(Sc1nc2ccccc2c2nc(CCn3c(C)nc4ccccc43)nn12)C(=O)Nc1ccc(F)cc1 (centres undefined)	.	.	-	.	.	.
Cc1cc2nc(C)c(Cl)c(=O)n2[nH]1	-	-	-	-	-	-
O=C1c2ccccc2C(O)(O)[C@@]1(O)[C@]1(O)C(=O)c2ccccc2C1(O)O	.	.	.	.	-[9.22 µM]	.
O=C(N/N=C/c1ccccc1F)c1csc2c1CCCC2	1.3µM	1.1µM	2.7µM	?	8.9µM	?
COc1ccc(NC(=O)c2sc(Cl)nc2-c2ccccc2)cc1	-	-	-	-	-	-
Cn1cccc1C(=O)NNC(=O)COc1ccccc1Cl	-	-	15µM	?	.	-
Cn1nnc(NC(=S)NC(=O)c2cc3ccccc3o2)n1	-	-	?	-	.	-
COc1ccccc1N=c1oc2cc(O)ccc2cc1C(N)=O	-	-	13µM	?	-	-
CCOC(=O)c1c(/C=N/Nc2ccccc2)c2sc(C)cc2n1C	-	-	?	.	.	.
C/C(=N\NC(=O)c1csc(C)c1C)c1ccco1	2.2µM	4µM	7.6µM	?	11µM	6.5µM
CC1CCCN(S(=O)(=O)c2ccc(NC(=O)c3nc(SC(C)C)ncc3Cl)cc2)C1 (centres undefined)	.	.	-	.	-	.
CCN(CC(=O)NC1CCS(=O)(=O)C1)c1nc(-c2ccccc2)nc2ccccc12 (centres undefined)	-	-	-	13µM	-	-
Cc1c(C(=O)NCc2cccnc2)oc2ccc(S(=O)(=O)N3CCCCCC3)cc12	-	-	-	18.4µM	-	-
O=C(NCc1ccccn1)Nc1cccc(Cl)c1	-	-	19µM	?	-	?
Cc1ccc(NC(=O)N2CCC(C(=O)c3ccc(F)cc3)CC2)cc1	-	-	-	-	.	-
O=C(O)c1ccc(N/N=C/c2cccc3nccnc23)cc1	?	?	6.7µM	?	.	-
SMILES	Rab9 promoter act	NPC1 promoter act	FLuc modulator	ELG1 DNA repair	SMN2 splice up	ELG1 genotox
Cc1cc(C(=O)Cn2nc(C(=O)O)c3ccccc3c2=O)c(C)n1C1CC1	-	-	-	-	-	-
Cc1ccc2nc(-c3ccncc3)c(Nc3ccccc3C)n2c1	.	.	-	.	11µM	.
CCN(CC)S(=O)(=O)c1ccc(Cl)c(NC(=O)COC(=O)c2ccc(O)cc2)c1	?	-	?	?	-	-
COc1ccc(N2CCN(c3ncnc4scc(-c5ccc(C)cc5)c34)CC2)cc1	-	-	-	?	.	-
Cc1ccccc1C(=O)Nc1nc(-c2nnn(-c3ccc(C(C)C)cc3)c2C)ns1	.	.	-	.	.	.
CCOC(=O)c1c(-c2ccc(C)o2)csc1NC(=S)NC(=O)c1ccccc1Br	-	-	-	?	-	-
